Columns and labels:
Assay in all cases: log2 ratio of Biotin-Ahx-Ub-VS probe labelling (fragment/DMSO); higher = less target engagement (more negative = stronger competition), active = hit call of the paper (q ≤ 0.05, log2 ratio ≤ -1)
Conditions in all cases: compound concentration: 200 uM; treatment time: 3 h
USP34 = USP34 (UniProt Q70CQ2)
Summary of the method: (§1)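 Labelled DUBs from HEK293T lysate were NeutrAvidin-enriched, digested with LysC and trypsin, and run by diaPASEF LC-MS/MS. Before that, each 495 µg sample in Tris/CHAPS/IGEPAL buffer with protease inhibitors was treated in triplicate with fragment at 200 µM or vehicle for 3 h, then with Biotin-Ahx-Ub-VS at 0.5 µM final for 1 h. Values are average log2 ratios of fragment over vehicle by unpaired t-test, based on global-median-normalised Spectronaut label-free quantities from proteins with ≥2 unique peptides.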

USP36 = molecular target: T1, USP36 (UniProt Q9P275)
T1 sequence (whole entry): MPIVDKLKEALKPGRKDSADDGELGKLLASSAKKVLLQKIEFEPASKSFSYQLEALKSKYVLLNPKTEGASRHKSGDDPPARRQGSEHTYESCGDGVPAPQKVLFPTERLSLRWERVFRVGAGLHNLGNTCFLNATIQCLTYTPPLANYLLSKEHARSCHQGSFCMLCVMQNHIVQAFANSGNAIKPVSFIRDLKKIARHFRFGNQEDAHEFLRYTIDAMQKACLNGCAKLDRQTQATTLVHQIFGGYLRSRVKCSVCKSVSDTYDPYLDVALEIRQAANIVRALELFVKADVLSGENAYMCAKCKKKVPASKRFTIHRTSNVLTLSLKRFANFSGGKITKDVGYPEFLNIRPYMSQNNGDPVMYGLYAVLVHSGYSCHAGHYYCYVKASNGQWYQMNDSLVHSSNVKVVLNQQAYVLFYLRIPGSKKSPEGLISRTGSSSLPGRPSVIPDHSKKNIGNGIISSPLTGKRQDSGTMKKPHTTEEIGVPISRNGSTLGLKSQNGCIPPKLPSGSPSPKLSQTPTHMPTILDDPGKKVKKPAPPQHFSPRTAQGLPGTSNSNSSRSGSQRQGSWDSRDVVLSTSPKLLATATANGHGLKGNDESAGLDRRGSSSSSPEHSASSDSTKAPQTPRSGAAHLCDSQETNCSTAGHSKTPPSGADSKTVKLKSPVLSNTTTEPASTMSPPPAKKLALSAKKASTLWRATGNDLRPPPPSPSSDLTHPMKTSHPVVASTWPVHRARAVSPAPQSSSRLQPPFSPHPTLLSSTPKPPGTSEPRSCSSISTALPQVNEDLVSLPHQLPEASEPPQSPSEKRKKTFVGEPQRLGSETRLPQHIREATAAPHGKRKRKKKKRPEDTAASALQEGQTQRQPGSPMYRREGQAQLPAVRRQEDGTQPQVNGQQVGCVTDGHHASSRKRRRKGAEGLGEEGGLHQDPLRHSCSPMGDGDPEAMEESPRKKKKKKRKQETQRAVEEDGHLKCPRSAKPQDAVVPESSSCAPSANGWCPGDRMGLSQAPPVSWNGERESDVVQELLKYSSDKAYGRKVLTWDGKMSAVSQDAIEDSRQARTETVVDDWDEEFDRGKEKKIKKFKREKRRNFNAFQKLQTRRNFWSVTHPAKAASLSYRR
Summary of the method: as §1

USP38 = molecular target: T2, USP38 (UniProt Q8NB14)
T2 sequence (whole entry): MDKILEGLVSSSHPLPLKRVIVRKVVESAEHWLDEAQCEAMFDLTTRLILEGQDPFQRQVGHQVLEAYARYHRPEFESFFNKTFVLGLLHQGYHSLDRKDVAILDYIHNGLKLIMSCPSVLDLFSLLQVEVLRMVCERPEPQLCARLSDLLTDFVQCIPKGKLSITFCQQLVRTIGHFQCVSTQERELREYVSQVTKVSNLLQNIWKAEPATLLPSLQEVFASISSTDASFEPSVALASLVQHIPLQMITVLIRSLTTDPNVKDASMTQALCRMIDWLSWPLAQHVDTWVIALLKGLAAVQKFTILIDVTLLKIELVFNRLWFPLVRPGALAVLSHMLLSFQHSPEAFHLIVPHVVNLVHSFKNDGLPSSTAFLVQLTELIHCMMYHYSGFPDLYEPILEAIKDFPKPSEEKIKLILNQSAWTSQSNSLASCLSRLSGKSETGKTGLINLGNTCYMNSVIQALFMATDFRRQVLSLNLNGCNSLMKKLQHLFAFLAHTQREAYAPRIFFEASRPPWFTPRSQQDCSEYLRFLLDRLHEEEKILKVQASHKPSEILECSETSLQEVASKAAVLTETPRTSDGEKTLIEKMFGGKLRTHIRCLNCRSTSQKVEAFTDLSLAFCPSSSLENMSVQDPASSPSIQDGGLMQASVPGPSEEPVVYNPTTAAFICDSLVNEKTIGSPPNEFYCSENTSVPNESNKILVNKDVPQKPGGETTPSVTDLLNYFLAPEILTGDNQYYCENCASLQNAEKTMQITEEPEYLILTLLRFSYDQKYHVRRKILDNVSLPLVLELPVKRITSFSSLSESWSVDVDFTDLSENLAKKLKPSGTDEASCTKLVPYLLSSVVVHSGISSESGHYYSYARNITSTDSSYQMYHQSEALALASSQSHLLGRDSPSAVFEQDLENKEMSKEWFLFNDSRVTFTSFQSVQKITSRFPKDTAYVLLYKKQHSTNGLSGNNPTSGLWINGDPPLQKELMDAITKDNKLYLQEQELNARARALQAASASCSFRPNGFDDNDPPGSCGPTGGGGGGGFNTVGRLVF
Summary of the method: as §1

USP39 = molecular target: T3, USP39 (UniProt Q53GS9)
T3 sequence (whole entry): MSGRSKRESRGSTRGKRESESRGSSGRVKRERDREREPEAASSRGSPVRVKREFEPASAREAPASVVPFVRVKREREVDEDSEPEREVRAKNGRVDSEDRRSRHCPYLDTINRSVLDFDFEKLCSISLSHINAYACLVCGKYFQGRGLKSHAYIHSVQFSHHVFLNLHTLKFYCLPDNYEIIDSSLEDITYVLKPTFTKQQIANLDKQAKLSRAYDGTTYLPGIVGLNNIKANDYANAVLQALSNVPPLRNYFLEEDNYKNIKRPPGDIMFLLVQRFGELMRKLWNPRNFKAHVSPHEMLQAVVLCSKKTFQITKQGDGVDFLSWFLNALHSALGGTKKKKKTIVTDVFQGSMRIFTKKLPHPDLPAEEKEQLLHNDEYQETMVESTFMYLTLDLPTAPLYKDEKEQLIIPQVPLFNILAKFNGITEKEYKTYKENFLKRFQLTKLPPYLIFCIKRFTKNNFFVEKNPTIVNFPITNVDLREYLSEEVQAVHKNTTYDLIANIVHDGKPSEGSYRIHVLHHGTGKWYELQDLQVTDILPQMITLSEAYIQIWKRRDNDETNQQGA
Summary of the method: as §1

USP4 = molecular target: T4, USP4 (UniProt Q13107)
T4 sequence (whole entry): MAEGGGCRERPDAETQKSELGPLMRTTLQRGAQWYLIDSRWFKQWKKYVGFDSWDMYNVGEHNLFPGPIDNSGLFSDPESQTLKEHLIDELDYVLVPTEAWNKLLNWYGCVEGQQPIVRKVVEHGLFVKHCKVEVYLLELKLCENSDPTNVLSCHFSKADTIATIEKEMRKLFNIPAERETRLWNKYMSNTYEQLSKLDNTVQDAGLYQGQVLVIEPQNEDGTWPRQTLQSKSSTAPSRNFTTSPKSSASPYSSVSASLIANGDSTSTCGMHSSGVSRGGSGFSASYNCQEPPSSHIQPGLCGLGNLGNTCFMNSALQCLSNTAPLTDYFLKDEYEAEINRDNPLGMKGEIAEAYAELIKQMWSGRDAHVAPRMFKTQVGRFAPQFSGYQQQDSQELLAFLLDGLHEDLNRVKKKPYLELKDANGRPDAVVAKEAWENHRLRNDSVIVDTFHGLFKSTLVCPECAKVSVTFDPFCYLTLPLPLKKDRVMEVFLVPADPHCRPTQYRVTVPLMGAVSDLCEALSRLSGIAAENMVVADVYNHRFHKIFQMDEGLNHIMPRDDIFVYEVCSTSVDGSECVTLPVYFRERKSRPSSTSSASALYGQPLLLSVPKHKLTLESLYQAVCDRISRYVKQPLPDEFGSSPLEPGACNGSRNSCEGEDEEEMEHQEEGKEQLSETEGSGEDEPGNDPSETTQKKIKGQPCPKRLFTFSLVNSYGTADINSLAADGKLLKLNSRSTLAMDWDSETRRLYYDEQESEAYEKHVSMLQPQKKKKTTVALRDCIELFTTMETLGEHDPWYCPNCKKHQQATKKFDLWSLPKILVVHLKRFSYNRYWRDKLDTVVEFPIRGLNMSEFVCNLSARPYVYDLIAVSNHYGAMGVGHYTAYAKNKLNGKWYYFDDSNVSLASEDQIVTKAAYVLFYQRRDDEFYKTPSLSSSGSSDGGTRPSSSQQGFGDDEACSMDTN
Summary of the method: as §1

Measured: log2 ratio of Biotin-Ahx-Ub-VS probe labelling

Sequence of USP34 (Q70CQ2 whole entry, the tested form may be a part): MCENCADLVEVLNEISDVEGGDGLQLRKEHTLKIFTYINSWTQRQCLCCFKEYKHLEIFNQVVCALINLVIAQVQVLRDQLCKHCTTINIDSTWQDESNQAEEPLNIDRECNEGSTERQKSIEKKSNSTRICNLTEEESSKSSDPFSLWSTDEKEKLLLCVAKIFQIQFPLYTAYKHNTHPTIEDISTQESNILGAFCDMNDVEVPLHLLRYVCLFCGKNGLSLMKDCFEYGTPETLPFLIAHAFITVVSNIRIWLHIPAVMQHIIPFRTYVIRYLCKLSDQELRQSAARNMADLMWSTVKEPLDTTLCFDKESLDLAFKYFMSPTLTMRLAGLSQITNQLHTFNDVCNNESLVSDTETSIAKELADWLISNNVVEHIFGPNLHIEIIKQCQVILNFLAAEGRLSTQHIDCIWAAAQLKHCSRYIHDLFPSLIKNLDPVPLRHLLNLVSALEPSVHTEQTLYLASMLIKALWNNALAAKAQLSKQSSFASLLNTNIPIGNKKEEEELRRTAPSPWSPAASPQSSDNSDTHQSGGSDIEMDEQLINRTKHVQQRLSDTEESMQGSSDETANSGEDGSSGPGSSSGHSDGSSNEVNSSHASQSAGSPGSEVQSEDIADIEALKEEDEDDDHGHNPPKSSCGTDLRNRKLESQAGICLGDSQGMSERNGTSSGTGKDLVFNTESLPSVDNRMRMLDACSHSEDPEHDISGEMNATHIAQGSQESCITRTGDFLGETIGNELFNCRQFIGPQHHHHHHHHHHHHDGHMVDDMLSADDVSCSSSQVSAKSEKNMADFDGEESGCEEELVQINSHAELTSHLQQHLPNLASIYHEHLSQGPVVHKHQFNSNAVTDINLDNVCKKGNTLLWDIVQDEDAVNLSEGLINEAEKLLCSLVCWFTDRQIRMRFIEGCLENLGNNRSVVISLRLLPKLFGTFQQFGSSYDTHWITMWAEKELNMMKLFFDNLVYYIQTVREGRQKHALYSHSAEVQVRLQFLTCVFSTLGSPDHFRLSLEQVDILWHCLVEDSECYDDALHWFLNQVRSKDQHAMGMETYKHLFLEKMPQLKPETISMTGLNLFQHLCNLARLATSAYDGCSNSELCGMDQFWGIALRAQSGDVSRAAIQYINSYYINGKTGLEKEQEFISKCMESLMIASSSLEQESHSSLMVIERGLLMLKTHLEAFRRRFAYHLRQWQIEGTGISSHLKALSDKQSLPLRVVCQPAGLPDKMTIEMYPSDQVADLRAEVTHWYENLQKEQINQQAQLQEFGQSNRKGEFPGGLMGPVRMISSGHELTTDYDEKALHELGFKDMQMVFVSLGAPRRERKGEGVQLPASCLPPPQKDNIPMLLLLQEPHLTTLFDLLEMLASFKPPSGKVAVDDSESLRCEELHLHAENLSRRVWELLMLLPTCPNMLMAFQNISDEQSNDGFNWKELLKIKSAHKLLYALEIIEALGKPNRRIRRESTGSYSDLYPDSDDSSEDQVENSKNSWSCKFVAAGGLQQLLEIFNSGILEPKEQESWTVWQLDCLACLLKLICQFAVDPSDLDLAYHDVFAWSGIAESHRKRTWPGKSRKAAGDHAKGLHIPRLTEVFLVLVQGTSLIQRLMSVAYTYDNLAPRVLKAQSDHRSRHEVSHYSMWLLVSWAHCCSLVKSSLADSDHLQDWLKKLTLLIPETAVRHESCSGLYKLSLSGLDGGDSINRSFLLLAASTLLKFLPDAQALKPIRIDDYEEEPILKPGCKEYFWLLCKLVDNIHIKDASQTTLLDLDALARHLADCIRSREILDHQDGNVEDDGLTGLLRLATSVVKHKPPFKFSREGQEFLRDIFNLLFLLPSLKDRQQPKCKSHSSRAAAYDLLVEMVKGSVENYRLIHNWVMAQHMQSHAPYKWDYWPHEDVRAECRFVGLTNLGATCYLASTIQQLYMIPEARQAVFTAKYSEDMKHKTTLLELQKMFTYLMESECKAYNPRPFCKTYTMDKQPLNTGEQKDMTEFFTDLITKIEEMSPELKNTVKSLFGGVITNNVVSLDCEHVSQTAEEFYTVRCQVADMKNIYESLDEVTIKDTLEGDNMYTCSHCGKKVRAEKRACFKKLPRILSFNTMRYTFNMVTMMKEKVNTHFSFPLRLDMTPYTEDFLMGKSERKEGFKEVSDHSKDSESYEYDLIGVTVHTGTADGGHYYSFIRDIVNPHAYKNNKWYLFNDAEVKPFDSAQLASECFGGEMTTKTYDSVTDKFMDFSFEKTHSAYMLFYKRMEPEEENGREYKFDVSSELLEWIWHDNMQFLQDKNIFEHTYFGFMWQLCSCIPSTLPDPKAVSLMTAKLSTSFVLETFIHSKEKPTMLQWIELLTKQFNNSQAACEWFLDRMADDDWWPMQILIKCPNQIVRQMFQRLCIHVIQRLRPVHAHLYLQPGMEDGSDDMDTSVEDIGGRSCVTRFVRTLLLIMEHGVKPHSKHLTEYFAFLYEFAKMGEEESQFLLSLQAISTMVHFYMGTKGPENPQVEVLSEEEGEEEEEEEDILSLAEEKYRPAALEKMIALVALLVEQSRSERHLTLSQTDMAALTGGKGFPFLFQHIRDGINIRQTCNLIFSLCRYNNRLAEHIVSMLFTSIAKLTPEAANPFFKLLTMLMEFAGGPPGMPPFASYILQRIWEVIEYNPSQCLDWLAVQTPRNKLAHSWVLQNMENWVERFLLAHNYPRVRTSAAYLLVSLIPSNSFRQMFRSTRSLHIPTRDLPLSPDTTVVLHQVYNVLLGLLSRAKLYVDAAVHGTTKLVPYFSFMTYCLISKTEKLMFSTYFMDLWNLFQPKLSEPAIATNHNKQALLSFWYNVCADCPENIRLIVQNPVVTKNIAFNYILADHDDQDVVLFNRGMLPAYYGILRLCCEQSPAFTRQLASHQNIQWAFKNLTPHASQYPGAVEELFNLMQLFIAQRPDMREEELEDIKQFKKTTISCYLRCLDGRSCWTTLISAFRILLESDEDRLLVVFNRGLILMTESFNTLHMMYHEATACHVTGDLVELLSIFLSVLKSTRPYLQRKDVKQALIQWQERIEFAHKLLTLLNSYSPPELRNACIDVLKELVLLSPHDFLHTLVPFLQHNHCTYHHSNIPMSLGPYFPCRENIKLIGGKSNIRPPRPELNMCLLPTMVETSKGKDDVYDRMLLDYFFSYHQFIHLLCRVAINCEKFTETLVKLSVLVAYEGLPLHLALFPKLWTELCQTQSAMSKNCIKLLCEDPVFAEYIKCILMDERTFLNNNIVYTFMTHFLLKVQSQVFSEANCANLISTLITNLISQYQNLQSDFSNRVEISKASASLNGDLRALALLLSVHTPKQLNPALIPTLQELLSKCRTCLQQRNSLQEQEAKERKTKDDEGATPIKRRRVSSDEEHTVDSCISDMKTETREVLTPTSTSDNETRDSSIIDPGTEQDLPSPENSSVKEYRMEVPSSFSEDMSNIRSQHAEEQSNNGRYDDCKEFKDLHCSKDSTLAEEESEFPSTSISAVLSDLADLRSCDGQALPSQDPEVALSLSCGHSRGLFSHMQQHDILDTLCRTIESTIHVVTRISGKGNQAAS

O=C(CCl)NCCc1ccc2c(c1)OCCO2
inactive: USP34 -0.523 | USP36 -0.0707 | USP38 -0.0664 | USP39 -0.16 | USP4 -0.295

— the supplement of paper PMC11732987, “Enantioselective OTUD7B fragment discovery through chemoproteomics screening and high-throughput optimisation” (Communications Chemistry, 2025)
